In the library only some 19% were active in any assay of this set; here they are far more common.
TDP1 cell CPT: growth inhibition of DT40 Tdp1-/-;hTDP1 cells with camptothecin (screen for TDP1 inhibitors). AID 686979. chicken DT40 Tdp1-/-;hTDP1 cells + 20 nM CPT, ATP luminescence, 48 h. hit rate 12% among 420,000. Potency, µM (series often up to 46.2 µM), inactives show top-dose activity change, negative = growth inhibition, actives largely listed as inhibitors; note: nearly all actives have a fitted effect of over 55% in size
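Chicken DT40 Tdp1-/- cells complemented with human TDP1, 400 cells/well, exposed to compounds plus 20 nM camptothecin for at least 48 h at 37 C; viability read as ATP content by CellTiter-Glo luminescence.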
HT1080 IDH1KD tx: toxicity to HT-1080 IDH1 knockdown cells (counter line) | HT-1080 IDH1 knockdown viability, ATP luminescence, 48 h | Potency, µM (highest dose often 46.1 µM), for the others: at the highest dose activity, negative = toxicity, actives largely listed as cytotoxic | hit rate 2% among 360,000;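 note: 0% = DMSO wells and -100% = cell-free medium wells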
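Knockdown cells (IDH1KD HT-1080) received compounds 2 h after plating at 750 cells/well and were kept 48 h at 37 °C in 5% FBS RPMI. A CellTiter-Glo luminescence read gave % activity for curve fitting.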
KB-3-1 tox: kills parental KB-3-1 adenocarcinoma cells | hit rate 1.4% among 400,000 | Potency, µM (series often up to 46.1 µM), actives largely listed as cytotoxic | KB-3-1 viability, CellTiter-Glo ATP luminescence, 72 h; note: nearly all actives have a fitted effect of over 60% in size
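Multi-concentration cytotoxicity screen in KB-3-1 cells grown in DMEM lacking phenol red with 10% FBS. After 72 h at 37 °C with compound, ATP-dependent luminescence was recorded.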
KB-V1 cytotox: KB-V1 MDR subline cytotoxicity; AID 1347076; hit rate 3.4% among 400,000; Potency, µM (doses to about 46.1 µM), most hits filed as cytotoxic; KB-V1 MDR cells viability, CellTiter-Glo, 72 h; note: nearly all actives have a fitted effect of over 60% in size
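Cells of the MDR subline KB-V1 are plated, dosed with compound at multiple concentrations, and incubated 72 h at 37 degrees C; CellTiter-Glo is then added and luminescence read after 10 min.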
TDP1 cell noCPT: qHTS for Inhibitors of human tyrosyl-DNA phosphodiesterase 1 (TDP1): qHTS in cells in absence of CPT. Potency, µM (titrated, usually from 46.2 µM), for inactives: top-dose activity change, negative = growth inhibition, most hits filed as inhibitors. DT40 Tdp1-/- hTDP1 cells, no CPT, ATP luminescence, 48 h. hit rate 15% among 420,000. AID 686978, 2013; note: nearly all actives have a fitted effect of over 55% in size
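Readout: luminescence from CellTiter-Glo after 30 min in the dark at RT. Cells: DT40 Tdp1-/- with stable hTDP1, 400/well. Exposure: compounds alone, ≥48 hr, 37 °C.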
HT1080NT lethal: kills 2HG-producing HT-1080-NT fibrosarcoma cells. HT-1080-NT fibrosarcoma viability, CellTiter-Glo ATP luminescence, 48 h. Potency, µM (titrated, usually from 46.1 µM), for inactives: at the highest dose activity, negative = less viability, actives largely listed as cytotoxic. hit rate 1.6% among 360,000;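 note: NT is the 2HG producing partner of a matched IDH1 knockdown line; 0% = DMSO-treated cells and -100% = media-only wells without cells; nearly all actives have a fitted effect of over 55% in size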
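Toxicity toward the 2HG-producing NT line was scored as %Activity, normalised to DMSO and no-cell wells, from CellTiter-Glo luminescence after 48 hours' treatment.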
Numbers without * were called inactive; i = inactive; ? = inconclusive; . = no result shown; [ ] = dose if it differs, or a comment. Calls come from the whole dose curve; as a rule, active = well fitted curve in the direction sought with a large enough effect; inconclusive = small, poorly fitted or top-dose-only effect, or another doubt; inactive = no such curve, though single readings can be large; an effect the other way counts as inactive or inconclusive. Unless noted, % is set by controls: 0 for no effect and ±100 for the full control effect; potency is the fitted concentration of half-maximal effect.

SMILES	TDP1 cell CPT	HT1080 IDH1KD tx	KB-3-1 tox	KB-V1 cytotox	TDP1 cell noCPT	HT1080NT lethal
Cc1ccc(Nc2c(-c3ccsc3)nc3c(C)cccn23)cc1	?	-19.7%	i	i	?	-17.9%
CC1(C)CC(=O)/C(=C(\O)c2ccccc2)C(=NCCc2ccccc2)C1	-9.0%	-5.6%	i	5.8µM*	-14.8%	3.6%
CSCCC(NC(=O)c1ccco1)C(=O)NCC(c1ccccc1)N(C)C (stereo not given)	9.0%	14.9%	i	i	2.1%	11.6%
COc1ccccc1N1CCN(C(=O)c2ccc(NS(=O)(=O)c3ccc(C)cc3)cc2)CC1	?	-18.8%	i	i	?	0.2%
Cc1ccc(-c2c[nH]c(=S)n2-c2ccccc2F)cc1	?	-8.8%	i	i	23.1µM*	0.2%
Cc1ccc(S(=O)(=O)/N=C2/NC(=O)/C(=C/c3cccnc3)S2)cc1	?	?	?	i	29.1µM*	?
COc1cccc(CN(C)C(=O)CNC(=O)c2ccc(-c3ccccc3)cc2)c1OC	?	4.61µM*	i	?	?	?
Cc1ccc(CNC(=O)c2ccc(CNS(=O)(=O)c3ccc4c(c3)C(C)(C)C(=O)N4C)cc2)o1	7.0%	3.1%	i	i	-3.7%	-9.2%
CCN(CC(=O)NCc1ccc(F)cc1)C(=O)COc1ccc2ccccc2c1	?	2.0%	i	14.6µM*	-28.7%	-3.6%
COc1ccc(C2NC(=O)NC(C)=C2C(=O)OC2CCC(C)CC2)cc1 (stereo not given)	?	-0.7%	i	i	18.4µM*	-3.8%
Cc1onc(-c2c(Cl)cccc2Cl)c1/C(N)=N/OC(=O)C1CC1	-2.7%	8.4%	i	i	-22.6%	9.2%
O=C(CSC1CN(C(c2ccccc2)c2ccccc2)C1)N/N=C/c1ccccc1	16.4µM*	23.1µM*	i	i	?	?
Cc1c(C(=O)N2CCCCCC2)c(S(=O)(=O)Nc2cccc(C#N)c2)c(C)n1C	-22.7%	.	i	i	-26.9%	.
CN(CC(=O)Nc1ccccc1Br)C(=O)CN1CCN(Cc2ccc(Cl)cc2)CC1	?	-1.6%	i	i	?	-3.5%
O=C(/C=C/c1c(Cl)nc2ccccn12)N1CCN(c2ccc(F)cc2)CC1	?	6.6%	i	?	25.9µM*	11.5%
NS(=O)(=O)c1ccc(NC(=O)CSC2CCCCC2)cc1	16.4µM*	-2.1%	i	i	29.1µM*	-2.4%
O/N=C/c1ccccc1OCc1ccc(Cl)cc1	-3.1%	?	i	i	0.5%	-20.5%
Cc1ccc(/C=N/NC(=O)c2cc3c(ccc4ccccc43)o2)o1	?	-4.0%	i	i	?	19.1%
O=C(c1cc(-c2ccccn2)nc2ccc(Br)cc12)N1CCN(S(=O)(=O)c2ccccc2)CC1	?	-2.0%	i	i	?	-4.6%
COc1ccc2c(c1)OC[C@H]1[C@H]2N2C(=O)c3cc(F)ccc3NC(=O)[C@@]2(C)[C@H]1c1ccccc1	?	?	?	?	18.4µM*	?
COc1ccc(-c2c[n+]3c(n2-c2ccccc2)SCC3)cc1OC	-2.3%	7.7%	i	i	?	7.0%
Cc1ccc(C(C)C)c(OCC(=O)Nc2cccc(NC(=O)c3ccco3)c2)c1	?	.	i	i	20.6µM*	.
Cc1ccccc1NC(=O)CSc1nnc(C)c2ccccc12	-3.8%	-0.3%	i	i	7.6%	2.6%
CCCc1nc2ccc(C)cn2c1Cc1ccsc1	13µM*	-1.9%	i	i	9.2µM*	8.3%
Cc1cccc(N2C(=O)N3[C@H](c4ccc(Br)cc4)[C@@H]4C(=O)N(C(C)(C)C)C(=O)[C@@H]4[C@]3(C)C2=O)c1	18.4µM*	0.1%	i	i	?	-2.3%
SMILES	TDP1 cell CPT	HT1080 IDH1KD tx	KB-3-1 tox	KB-V1 cytotox	TDP1 cell noCPT	HT1080NT lethal
Cc1cc(C)n(-c2cccc(CN3CCC(CO)(Cc4ccccc4)CC3)c2)n1	?	-11.6%	i	?	23.1µM*	-12.0%
O=S(=O)(c1ccccc1)N(CC(F)(F)F)c1ccc(C(O)(C(F)(F)F)C(F)(F)F)cc1	?	?	i	?	?	?
O=C(NCc1ccco1)c1ccc(CS(=O)(=O)Cc2ccc(Cl)cc2)o1	-31.1%	-45.8%	i	14.6µM*	?	0.3%
CC(=O)c1cccc(OCC(=O)N2CCCc3ccccc32)c1	?	20.0%	i	i	16.4µM*	14.8%
Cc1ccc(CNC(=O)c2ccc3c(c2)nc(C)n3-c2cc(C)cc(C)c2)cc1	?	.	i	i	?	.
CCCCCCCN1CCN=C1N(C)C	?	5.0%	i	?	16.4µM*	1.9%
CC(C(=O)Nc1ccc(O)cc1)c1cccc(C(=O)c2ccccc2)c1 (stereo not given)	?	-22.6%	?	?	20.6µM*	-8.8%
COc1ccccc1-c1ncn(Cc2cccc(-c3ccccc3)c2)c1-c1ccco1	25.9µM*	?	?	14.6µM*	16.4µM*	?
Cc1nn(C(C)C(=O)NNC(=S)Nc2ccc(F)cc2)c(C)c1[N+](=O)[O-] (stereo not given)	4.2%	-2.1%	i	i	0.7%	1.7%
O=C(NC(Cc1ccc2c(c1)OCO2)C(=O)NC(Cc1ccccc1)C(=O)O)c1ccccc1 (stereo not given)	-12.3%	1.9%	i	?	-12.3%	9.1%
COc1cc(-c2cccc([C@H]3[C@@H]4C=CC[C@@H](C)[C@@H]4C(=O)N3Cc3ccccc3)c2)cc(OC)c1OC	8.2µM*	?	i	i	7.31µM*	?
COc1ccccc1-c1ccc(C(=O)NCCN2CCOCC2)c(N2CCN(c3ccccc3F)CC2)n1	2.9%[9.04 µM]	.	.	.	-24.0%	.
O=C(CSc1nccn1-c1ccc(Cl)cc1)Nc1cccc2ccccc12	?	.	.	.	-13.6%	.
CCC(C)NS(=O)(=O)c1ccc(S(=O)(=O)N(CCc2ccc(OC)c(OC)c2)Cc2cccs2)cc1 (stereo not given)	10.3µM*	-12.6%	?	i	7.31µM*	-4.5%

Assay outcomes deposited in PubChem BioAssay by National Center for Advancing Translational Sciences (NCATS).
